Data as given in PubChem BioAssay (Tox21).
Records with an inconclusive call do not appear. Entries that show only a call come without a potency. Unmarked numbers belong to inactive results. Calls of active or inactive are those of the source. Calls come from the whole dose curve; as a rule, active = well fitted activation curve with a large enough effect in the repeat runs; inconclusive = weak or mixed curves; inactive = no such curve, though single readings can be large or run the other way.
Potency is the fitted concentration of half-maximal effect.

The compounds below were run against Nuclear receptor subfamily 1 group I member 3 (Homo sapiens) (UniProt Q14994) (assay: qHTS assay to identify small molecule agonists of the constitutive androstane receptor (CAR) signaling pathway (AID 1224839; note: nearly all actives have a fitted effect of over 15% in size;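 for activation: HepG2 cells stably carrying human CAR and a CYP2B6 luciferase reporter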)). Conditions: HepG2 hCAR CYP2B6-luciferase, agonist mode, 24 h; series mostly up to 92.4 µM.
Sequence of Nuclear receptor subfamily 1 group I member 3 (Homo sapiens) (Q14994 whole entry, looked up): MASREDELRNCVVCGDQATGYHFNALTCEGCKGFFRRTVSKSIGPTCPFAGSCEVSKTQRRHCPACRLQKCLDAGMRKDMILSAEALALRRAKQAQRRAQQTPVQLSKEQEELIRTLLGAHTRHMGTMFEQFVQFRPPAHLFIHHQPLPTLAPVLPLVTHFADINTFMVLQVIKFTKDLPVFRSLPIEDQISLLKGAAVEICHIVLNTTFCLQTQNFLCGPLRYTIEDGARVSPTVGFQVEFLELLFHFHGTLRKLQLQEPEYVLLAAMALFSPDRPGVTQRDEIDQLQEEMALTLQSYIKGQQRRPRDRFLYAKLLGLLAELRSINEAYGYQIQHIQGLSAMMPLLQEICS
Description: National Center for Advancing Translational Sciences [NCATS] NIH Chemical Genomics Center [NCGC] U.S. Environmental Protection Agency [EPA] National Institutes of Environmental Health Sciences [NIEHS] National Toxicology Program [NTP] Assay overview: The constitutive androstane receptor (CAR) is a nuclear receptor which regulates multiple drug metabolizing enzymes (DMEs) and transporters. Activating CAR will generally increase the transcription and subsequent translation of CYP2B6 and CYP3A4. These two DMEs represent about 50% of the drug metabolizing potential in the body. […] Recently, there have also been studies performed indicating CARs role in energy metabolism and cancer therapy. Therefore, inducing CARs activity could have a potential effect on diabetes and cancer. Identifying environmental toxins and compounds which modulate CAR, through the use of the Tox21 10K compound collection, will be an important step in determining the toxicity and potential therapeutic effects these factors will have on the human body.
Assay Protocol Summary: A double-stable (hCAR and CYP2B6-2.2kb) transfected cell line, derived from human hepatoma (HepG2) cells, was utilized for the duration of the quantitative high-throughput screens. The HepG2-CYP2B6-hCAR cells suspended in DMEM culture medium supplemented with 10% FBS, 5 ug/mL blasticidin, 0.5 mg/mL geneticin, 100 U/mL penicillin and 100 ug/mL streptomycin were dispensed at 2500 cells/4 uL/well in 1536-well white solid bottom plates using a Multidrop Combi. After the assay plates were incubated at 37 C/5% CO2 for 4 hrs, 23 nL of compounds at 15 concentrations (from 5-48 columns) or positive control (from 1 to 4 columns) were transferred to the assay plates using a Pintool station. One uL of PK11195, was added using a Flying Reagent Dispenser to generate a final concentration of 0.75 uM PK11195 inside each well. After a 24 hr incubation period at 37 C/5% CO2, four uL of ONE-Glo reagent was added into the assay plates using a Flying Reagent Dispenser. After a 30 min incubation period at room temperature, the luminescence intensity in the assay plates was measured using a ViewLux plate reader.
In the case of `FC1(F)C(F)(F)C(F)(F)C2(F)C(F)(C1(F)F)C(F)(F)C(F)(F)C1(F)C(F)(F)C(F)(F)C(F)(F)C(F)(F)C12F` (stereo not given), the Potency is reported as “inactive”. In the case of `CC[C@H](NC(C)C)[C@H](O)c1ccc(O)c2[nH]c(=O)ccc12`, the Potency is reported as “inactive”. `O=C1c2ccccc2C(=O)C1c1ccc2cc(S(=O)(=O)O)cc(S(=O)(=O)O)c2n1` was tested, and the Potency was 41.7 µM (active). With `CCOc1ccc2c(c1)C(C)CC(C)(C)N2` (stereo not given) the Potency was 27.3 µM (active). `C[Si](C)(C)O[Si](C)(C)O[Si](C)(C)C` was tested, and the Potency was “inactive”. `C=CC(=O)OCCCCCCCCCC` was tested, and the Potency was “inactive”. In the case of `Nc1ccc(-c2ccc(F)cc2)cc1`, the Potency is reported as 27.3 µM (active). `O=C(O)c1cccc(C(=O)O)c1C(=O)O` was tested, and the Potency was “inactive”. In the case of `O=S(=O)(O)c1cc(Cl)c(Cl)cc1Cl`, the Potency is reported as “inactive”. For `COC=O`, the activation was -2.43% [at 8.39 µM]. For `C=CCCC`, the Potency was “inactive”. `S=c1[nH][nH]c(=S)s1` was tested, and the Potency was “inactive”. For `c1ccc(-c2ccc(-c3ccccc3)cc2)cc1`, the Potency was 3.53 µM (active). In the case of `Cc1ccc2ccccc2c1[N+](=O)[O-]`, the Potency is reported as “inactive”. For `CCC(=O)O[C@]1(C(=O)COC)[C@@H](C)C[C@H]2[C@@H]3CCC4=CC(=O)C=C[C@]4(C)C3(F)[C@@H](O)C[C@@]21C` (stereo not given in full), the Potency was “inactive”. In the case of `C/C=C1\[C@H]2C=C(C)C[C@]1(N)c1ccc(=O)[nH]c1C2`, the Potency is reported as “inactive”. With `O=c1[nH][nH]c2ccccc12` the Potency was “inactive”. For `CC(C)(C)N`, the Potency was “inactive”. `C=CC(O)CCCCC` (stereo not given) was tested, and the Potency was “inactive”. `CC(C)=CCC/C(C)=C/C=N/O` was tested, and the Potency was “inactive”. For `CC(C)(O)C(=O)O`, the Potency was “inactive”. `Clc1ccccc1-c1nc(-c2ccncc2)no1` was tested, and the Potency was 10.6 µM (active). `CCCCCCCCNC` was tested, and the Potency was “inactive”. `C(/C=C/C=C/Nc1ccccc1)=Nc1ccccc1` was tested, and the Potency was “inactive”. For `CO[C@@H]1COCC[C@@H]1N[C@@H]1CC[C@@](C(=O)N2CCc3ncc(C(F)(F)F)cc3C2)(C(C)C)C1`, the Potency was “inactive”. For `CC(=O)Nc1ccccc1O`, the Potency was “inactive”. In the case of `O=Cc1ccc(Cl)c([N+](=O)[O-])c1`, the Potency is reported as “inactive”. With `CCC(CC)C(=O)O` the Potency was “inactive”. For `FC(F)(Cl)C(F)(Cl)Cl`, the Potency was “inactive”. In the case of `CC(=O)OCC(=O)[C@@]1(O)CC[C@H]2[C@@H]3CCC4=CC(=O)C=C[C@]4(C)[C@@]3(F)[C@@H](O)C[C@@]21C`, the Potency is reported as “inactive”. In the case of `NC(=O)c1ccccc1C(N)=O`, the Potency is reported as “inactive”. With `O=C(OCCCCCOC(=O)c1ccccc1)c1ccccc1` the Potency was “inactive”. In the case of `CCC(C(=O)O)c1ccc(N2Cc3ccccc3C2=O)cc1` (stereo not given), the Potency is reported as 5.96 µM (active). In the case of `CCCCCCOC(=O)c1ccccc1`, the Potency is reported as “inactive”. With `C[C@]12CCC(=O)C=C1[C@@H]1C[C@@H]1[C@H]1[C@@H]3[C@@H]4C[C@@H]4[C@@]4(CCC(=O)O4)[C@@]3(C)CC[C@@H]12` the Potency was “inactive”. With `CC(C)C/C=C(\C=O)c1ccccc1` the Potency was “inactive”. With `O=C(Cl)c1ccc(F)c(Cl)c1` the Potency was “inactive”. `CC(C)Cc1nccs1` was tested, and the Potency was “inactive”. In the case of `CC(C)(C)c1ccc(CCC=O)cc1`, the Potency is reported as “inactive”. `Nc1nc(Cl)nc2c1ncn2[C@H]1C[C@H](O)[C@@H](CO)O1` was tested, and the Potency was “inactive”.
